Our source for the binding signal values is PMC7862700, “An all-to-all approach to the identification of sequence-specific readers for epigenetic DNA modifications on cytosine”.

Common to all, as to assay: DAPPL (digital affinity profiling via proximity ligation, sequencing); 10 mM Tris-HCl pH 7.5, 50 mM NaCl, 1 mM DTT, 4% glycerol, room temperature, 30 min; GST-TFs on glutathione beads, 16-mer random dsDNA library, 0.1% formaldehyde crosslink after washing; high values mean tight binding
The target of experiment [1] is T1, FEV (Homo sapiens, UniProt Q99581 1-238).
T1 sequence: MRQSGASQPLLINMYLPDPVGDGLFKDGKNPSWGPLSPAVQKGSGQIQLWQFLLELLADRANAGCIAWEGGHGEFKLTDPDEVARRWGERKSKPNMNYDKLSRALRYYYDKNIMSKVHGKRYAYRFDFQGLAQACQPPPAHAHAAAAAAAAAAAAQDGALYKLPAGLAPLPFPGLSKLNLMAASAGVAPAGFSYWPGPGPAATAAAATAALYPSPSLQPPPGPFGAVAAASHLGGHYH
Particulars: protein: recombinant; tags: N-terminal GST; dsDNA, one strand shown. In short, it runs like this: (§1)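 Human transcription factors fused to GST were expressed in yeast, captured on glutathione beads, given DNA barcodes and pooled with a GST-only negative control. Pools were incubated with 200 nmole of a 16-mer random double-stranded DNA library in Tris/NaCl/DTT/glycerol buffer at room temperature for 30 min. They were then washed, crosslinked with 0.1% formaldehyde, proximity-ligated (BsaI/T4 ligase, 1 h, 37 °C), PCR-amplified and sequenced on an Illumina NextSeq500. Binding signal is each 6-mer's read frequency for a factor divided by its frequency for the GST control.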

Experiment [2] has as its target ETV5 (Homo sapiens, UniProt P41161 1-510). Particulars: protein: recombinant; tags: N-terminal GST; dsDNA, one strand shown. In short, it runs like this:
as §1

The target of experiment [3] is HSF1 (Homo sapiens, UniProt Q00613 1-529). The note with it: protein: recombinant; tags: N-terminal GST; chain copies: 3; dsDNA, one strand shown. In short, it runs like this:
as §1

Experiment [4] deals with T2, SPIC (Homo sapiens, UniProt Q8N5J4 1-248).
T2 sequence: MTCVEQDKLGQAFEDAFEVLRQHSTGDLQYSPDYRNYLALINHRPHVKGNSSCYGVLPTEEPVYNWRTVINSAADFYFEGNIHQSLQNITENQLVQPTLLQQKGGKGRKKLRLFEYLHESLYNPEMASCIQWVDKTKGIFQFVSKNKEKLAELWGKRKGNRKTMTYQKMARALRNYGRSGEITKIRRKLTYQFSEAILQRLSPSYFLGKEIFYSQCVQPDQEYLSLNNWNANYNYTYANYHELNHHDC
Particulars: protein: recombinant; tags: N-terminal GST; dsDNA, one strand shown. In short, it runs like this: as §1

The target in experiment [5] is ELF4 (Homo sapiens, UniProt Q99607 1-663). Particulars: protein: recombinant; tags: N-terminal GST; dsDNA, one strand shown. In short, it runs like this: as §1
In experiment [6] the target is T3, ELK4 (Homo sapiens, UniProt P28324-2 1-405).
T3 sequence: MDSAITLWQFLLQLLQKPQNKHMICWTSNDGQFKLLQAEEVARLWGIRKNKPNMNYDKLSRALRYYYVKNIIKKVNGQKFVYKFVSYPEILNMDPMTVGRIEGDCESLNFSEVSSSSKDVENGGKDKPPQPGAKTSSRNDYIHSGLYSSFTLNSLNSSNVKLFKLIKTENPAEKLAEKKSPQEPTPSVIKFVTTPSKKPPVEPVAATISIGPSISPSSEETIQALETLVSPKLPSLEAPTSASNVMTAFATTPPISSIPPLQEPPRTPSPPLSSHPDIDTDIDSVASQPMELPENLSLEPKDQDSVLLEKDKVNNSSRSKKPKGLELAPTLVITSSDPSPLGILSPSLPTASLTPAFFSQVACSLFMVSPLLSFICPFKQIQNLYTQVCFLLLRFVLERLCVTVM
The note with it: protein: recombinant; tags: N-terminal GST; dsDNA, one strand shown. In short, it runs like this: as §1

Experiment [7] has as its target T4, ETV2 (Homo sapiens, UniProt O00321 1-342).
T4 sequence: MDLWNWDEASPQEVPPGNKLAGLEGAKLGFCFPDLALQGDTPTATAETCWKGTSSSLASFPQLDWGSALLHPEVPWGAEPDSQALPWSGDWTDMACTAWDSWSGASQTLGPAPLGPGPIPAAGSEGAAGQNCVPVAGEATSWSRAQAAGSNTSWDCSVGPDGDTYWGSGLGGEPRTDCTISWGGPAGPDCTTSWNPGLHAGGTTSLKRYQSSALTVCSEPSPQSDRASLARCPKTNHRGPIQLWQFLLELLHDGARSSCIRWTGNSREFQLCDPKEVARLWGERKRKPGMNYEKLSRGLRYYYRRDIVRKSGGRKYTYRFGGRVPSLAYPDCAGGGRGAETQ
Particulars: protein: recombinant; tags: N-terminal GST; dsDNA, one strand shown. In short, it runs like this: as §1

In experiment [8] the target is T5, ELF3 (Homo sapiens, UniProt P78545 1-371).
T5 sequence: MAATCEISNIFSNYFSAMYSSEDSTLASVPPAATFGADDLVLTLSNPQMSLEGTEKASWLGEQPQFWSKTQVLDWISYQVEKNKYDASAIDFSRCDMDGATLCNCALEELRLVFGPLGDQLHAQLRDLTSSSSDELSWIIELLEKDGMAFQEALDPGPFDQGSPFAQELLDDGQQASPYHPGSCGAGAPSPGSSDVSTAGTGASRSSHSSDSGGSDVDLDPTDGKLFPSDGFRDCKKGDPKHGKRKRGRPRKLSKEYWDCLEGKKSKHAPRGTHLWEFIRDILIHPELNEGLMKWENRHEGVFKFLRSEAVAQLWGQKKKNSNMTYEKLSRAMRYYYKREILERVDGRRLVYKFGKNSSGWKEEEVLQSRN
The note with it: protein: recombinant; tags: N-terminal GST; dsDNA, one strand shown. In short, it runs like this:
as §1

Experiment [9] deals with CRX (Homo sapiens, UniProt O43186 1-299). The note with it: protein: recombinant; tags: N-terminal GST; dsDNA, one strand shown. In short, it runs like this: as §1
Experiment [10] deals with ETV1 (Homo sapiens, UniProt P50549 1-477). The note with it: protein: recombinant; tags: N-terminal GST; dsDNA, one strand shown. In short, it runs like this:
as §1

Experiment [11] concerns the target T6, ERF (Homo sapiens, UniProt P50548 1-548).
T6 sequence: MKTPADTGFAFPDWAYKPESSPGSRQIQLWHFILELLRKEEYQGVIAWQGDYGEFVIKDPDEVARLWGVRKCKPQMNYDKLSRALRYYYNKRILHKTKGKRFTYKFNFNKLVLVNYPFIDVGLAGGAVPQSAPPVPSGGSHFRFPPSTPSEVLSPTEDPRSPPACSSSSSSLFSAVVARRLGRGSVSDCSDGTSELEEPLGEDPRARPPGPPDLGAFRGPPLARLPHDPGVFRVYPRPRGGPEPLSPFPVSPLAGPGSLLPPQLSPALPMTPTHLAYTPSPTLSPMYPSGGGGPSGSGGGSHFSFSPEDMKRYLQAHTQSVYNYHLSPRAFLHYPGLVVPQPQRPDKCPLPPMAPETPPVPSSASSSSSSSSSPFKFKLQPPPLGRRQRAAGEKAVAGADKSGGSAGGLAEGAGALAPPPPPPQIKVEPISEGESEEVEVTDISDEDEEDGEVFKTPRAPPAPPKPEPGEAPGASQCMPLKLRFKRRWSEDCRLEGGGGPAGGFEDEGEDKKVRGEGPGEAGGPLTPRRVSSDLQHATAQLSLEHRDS
The note with it: protein: recombinant; tags: N-terminal GST; dsDNA, one strand shown. In short, it runs like this: as §1

In experiment [12] the target is T7, ETV3L (Homo sapiens, UniProt Q6ZN32 1-361).
T7 sequence: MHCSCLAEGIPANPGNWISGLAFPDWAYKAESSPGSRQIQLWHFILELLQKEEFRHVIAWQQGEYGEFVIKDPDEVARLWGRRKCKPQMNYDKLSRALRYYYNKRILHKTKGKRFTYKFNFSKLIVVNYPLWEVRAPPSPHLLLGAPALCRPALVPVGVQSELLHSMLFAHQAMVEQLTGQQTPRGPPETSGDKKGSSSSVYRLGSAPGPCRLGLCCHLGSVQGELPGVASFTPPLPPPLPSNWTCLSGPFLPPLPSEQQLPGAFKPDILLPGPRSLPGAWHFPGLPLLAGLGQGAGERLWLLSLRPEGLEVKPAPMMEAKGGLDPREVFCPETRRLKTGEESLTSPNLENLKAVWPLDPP
Particulars: protein: recombinant; tags: N-terminal GST; dsDNA, one strand shown. In short, it runs like this: as §1

For experiment [13], the target named is T8, ETS2 (Homo sapiens, UniProt P15036 1-469).
T8 sequence: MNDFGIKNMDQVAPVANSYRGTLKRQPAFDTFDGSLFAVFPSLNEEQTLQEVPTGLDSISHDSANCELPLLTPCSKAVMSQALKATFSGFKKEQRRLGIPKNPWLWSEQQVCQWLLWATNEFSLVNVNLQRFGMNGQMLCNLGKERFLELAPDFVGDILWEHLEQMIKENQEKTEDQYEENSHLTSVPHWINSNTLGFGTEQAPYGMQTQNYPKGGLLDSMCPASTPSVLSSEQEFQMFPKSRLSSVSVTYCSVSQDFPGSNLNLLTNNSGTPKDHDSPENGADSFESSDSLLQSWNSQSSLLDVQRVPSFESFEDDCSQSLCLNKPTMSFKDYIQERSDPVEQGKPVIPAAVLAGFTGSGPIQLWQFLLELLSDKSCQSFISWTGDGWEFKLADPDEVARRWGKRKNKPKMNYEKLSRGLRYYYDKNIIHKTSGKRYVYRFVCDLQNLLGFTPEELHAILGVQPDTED
The note with it: protein: recombinant; tags: N-terminal GST; dsDNA, one strand shown. In short, it runs like this:
as §1

Experiment [14] has as its target T9, SPDEF (Homo sapiens, UniProt O95238 1-335).
T9 sequence: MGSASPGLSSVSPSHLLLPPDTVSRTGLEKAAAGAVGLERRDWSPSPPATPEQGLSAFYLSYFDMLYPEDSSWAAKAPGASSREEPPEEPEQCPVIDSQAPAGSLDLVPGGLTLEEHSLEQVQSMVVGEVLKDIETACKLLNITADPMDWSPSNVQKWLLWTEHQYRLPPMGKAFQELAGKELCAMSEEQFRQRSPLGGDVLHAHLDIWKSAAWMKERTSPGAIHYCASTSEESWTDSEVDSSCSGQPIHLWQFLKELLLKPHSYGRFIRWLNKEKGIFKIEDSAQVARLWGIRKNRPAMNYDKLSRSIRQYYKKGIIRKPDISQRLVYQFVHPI
Particulars: protein: recombinant; tags: N-terminal GST; dsDNA, one strand shown. In short, it runs like this:
as §1

Experiment [15] has as its target T10, ETV7 (Homo sapiens, UniProt Q9Y603 1-341).
T10 sequence: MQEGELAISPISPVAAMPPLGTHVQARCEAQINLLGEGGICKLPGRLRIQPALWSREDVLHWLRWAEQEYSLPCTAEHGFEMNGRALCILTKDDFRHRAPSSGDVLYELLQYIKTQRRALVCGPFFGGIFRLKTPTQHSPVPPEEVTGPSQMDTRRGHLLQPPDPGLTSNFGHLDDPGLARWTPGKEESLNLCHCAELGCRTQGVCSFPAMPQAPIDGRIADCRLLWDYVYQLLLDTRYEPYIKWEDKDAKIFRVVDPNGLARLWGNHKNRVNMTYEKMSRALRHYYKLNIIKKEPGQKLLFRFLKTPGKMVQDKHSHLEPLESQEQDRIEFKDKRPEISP
The note with it: protein: recombinant; tags: N-terminal GST; dsDNA, one strand shown. In short, it runs like this: as §1

Experiment [16] deals with T11, ELF5 (Homo sapiens, UniProt Q9UKW6-2 1-255).
T11 sequence: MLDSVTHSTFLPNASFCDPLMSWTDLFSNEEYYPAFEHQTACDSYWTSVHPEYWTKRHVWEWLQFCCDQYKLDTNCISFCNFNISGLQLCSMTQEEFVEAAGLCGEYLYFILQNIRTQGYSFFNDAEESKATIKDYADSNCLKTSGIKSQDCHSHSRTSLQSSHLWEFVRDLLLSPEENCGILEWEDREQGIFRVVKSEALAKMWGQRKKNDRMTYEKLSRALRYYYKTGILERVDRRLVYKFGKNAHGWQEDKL
Particulars: protein: recombinant; tags: N-terminal GST; dsDNA, one strand shown. In short, it runs like this:
as §1

In experiment [17] the target is T12, ETV3 (Homo sapiens, UniProt P41162-2 1-143).
T12 sequence: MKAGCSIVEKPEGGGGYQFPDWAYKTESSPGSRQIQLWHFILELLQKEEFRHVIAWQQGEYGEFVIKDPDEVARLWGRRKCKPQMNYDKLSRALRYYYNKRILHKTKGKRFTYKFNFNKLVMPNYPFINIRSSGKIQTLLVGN
Particulars: protein: recombinant; tags: N-terminal GST; dsDNA, one strand shown. In short, it runs like this:
as §1

The target in experiment [18] is ETV6 (Homo sapiens, UniProt P41212 1-452). The note with it: protein: recombinant; tags: N-terminal GST; dsDNA, one strand shown. In short, it runs like this:
as §1

ETV6, sequence (P41212 whole entry): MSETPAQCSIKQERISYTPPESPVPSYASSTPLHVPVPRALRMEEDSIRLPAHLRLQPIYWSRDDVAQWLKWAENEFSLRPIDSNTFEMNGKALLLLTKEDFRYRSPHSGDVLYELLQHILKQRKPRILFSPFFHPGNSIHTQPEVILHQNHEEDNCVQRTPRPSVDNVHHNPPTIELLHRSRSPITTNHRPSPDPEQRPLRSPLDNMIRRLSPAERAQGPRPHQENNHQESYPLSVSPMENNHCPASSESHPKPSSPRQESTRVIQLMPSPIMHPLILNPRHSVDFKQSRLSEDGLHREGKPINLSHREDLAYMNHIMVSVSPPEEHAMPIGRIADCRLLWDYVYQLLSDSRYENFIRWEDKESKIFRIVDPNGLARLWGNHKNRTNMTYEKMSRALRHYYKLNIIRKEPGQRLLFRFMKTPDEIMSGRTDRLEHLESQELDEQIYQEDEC
ELF4, sequence (Q99607 whole entry): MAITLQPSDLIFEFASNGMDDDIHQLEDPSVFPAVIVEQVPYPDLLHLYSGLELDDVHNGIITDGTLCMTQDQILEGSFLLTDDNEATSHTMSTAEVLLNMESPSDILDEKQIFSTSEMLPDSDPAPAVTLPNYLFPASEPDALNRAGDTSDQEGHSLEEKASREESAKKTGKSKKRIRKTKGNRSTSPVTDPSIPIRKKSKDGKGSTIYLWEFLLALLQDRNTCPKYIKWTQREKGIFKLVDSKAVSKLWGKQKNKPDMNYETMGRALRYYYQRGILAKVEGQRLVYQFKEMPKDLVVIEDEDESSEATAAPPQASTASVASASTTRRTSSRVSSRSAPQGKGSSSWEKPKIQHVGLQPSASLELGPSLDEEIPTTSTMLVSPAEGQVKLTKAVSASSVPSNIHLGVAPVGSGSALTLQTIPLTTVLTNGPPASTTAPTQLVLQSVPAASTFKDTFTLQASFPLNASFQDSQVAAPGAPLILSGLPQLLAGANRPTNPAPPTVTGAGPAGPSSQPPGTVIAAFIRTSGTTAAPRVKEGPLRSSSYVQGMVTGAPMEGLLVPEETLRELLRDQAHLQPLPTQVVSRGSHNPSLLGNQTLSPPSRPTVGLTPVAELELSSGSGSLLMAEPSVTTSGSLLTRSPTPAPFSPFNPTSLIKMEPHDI
ETV1, sequence (P50549 whole entry): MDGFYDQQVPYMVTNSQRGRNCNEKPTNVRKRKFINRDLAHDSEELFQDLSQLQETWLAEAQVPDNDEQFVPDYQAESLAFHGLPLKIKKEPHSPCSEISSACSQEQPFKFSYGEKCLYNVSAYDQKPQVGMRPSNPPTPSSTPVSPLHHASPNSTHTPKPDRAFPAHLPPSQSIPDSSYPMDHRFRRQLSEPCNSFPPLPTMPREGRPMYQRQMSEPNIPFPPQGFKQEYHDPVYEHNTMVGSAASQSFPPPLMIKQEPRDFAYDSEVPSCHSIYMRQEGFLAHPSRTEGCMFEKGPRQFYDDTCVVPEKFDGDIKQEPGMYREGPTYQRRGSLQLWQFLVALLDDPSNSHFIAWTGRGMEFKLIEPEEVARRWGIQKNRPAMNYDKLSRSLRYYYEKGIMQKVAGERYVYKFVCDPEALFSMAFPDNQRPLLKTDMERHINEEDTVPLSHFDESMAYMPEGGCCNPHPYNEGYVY
ETV5, sequence (P41161 whole entry): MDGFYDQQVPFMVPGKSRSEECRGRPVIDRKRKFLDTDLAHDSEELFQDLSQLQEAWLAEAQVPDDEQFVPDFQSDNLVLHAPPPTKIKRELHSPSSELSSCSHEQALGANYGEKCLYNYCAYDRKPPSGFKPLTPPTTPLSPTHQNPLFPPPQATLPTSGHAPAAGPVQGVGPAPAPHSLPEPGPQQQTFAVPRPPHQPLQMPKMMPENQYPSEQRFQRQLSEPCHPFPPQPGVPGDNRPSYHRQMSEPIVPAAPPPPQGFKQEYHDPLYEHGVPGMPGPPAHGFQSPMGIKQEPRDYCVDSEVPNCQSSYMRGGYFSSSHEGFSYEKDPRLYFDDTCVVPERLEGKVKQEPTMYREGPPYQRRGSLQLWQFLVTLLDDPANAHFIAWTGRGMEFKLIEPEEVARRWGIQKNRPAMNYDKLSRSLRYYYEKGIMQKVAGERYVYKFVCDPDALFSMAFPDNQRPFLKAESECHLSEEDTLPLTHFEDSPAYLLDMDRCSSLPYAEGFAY
HSF1, sequence (Q00613 whole entry): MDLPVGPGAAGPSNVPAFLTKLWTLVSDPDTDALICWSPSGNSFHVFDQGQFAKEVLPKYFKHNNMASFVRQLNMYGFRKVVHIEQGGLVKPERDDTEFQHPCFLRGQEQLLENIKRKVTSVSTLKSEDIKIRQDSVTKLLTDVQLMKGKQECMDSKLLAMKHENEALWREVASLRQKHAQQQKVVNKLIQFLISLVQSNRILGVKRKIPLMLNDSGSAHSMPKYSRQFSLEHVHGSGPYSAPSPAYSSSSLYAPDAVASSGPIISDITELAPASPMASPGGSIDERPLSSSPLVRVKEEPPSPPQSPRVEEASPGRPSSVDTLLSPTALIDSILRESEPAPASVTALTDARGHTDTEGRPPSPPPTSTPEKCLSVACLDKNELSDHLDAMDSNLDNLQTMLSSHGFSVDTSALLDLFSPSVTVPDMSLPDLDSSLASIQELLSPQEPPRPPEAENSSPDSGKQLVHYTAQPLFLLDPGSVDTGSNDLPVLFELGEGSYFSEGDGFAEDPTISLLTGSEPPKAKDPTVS
CRX, sequence (O43186 whole entry): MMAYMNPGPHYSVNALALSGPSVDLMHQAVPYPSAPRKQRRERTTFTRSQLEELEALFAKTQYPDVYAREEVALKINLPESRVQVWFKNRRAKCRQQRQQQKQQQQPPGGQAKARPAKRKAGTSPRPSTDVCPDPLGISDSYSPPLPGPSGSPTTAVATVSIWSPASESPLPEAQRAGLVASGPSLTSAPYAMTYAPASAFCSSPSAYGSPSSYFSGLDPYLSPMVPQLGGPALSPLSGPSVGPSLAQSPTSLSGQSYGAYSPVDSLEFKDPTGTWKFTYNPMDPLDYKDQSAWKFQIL

Turning to TTTTGC, the binding signal is 1.3 fold enrichment (6-mer frequency, TF over GST control) in [1]; 1.34 fold enrichment (6-mer frequency, TF over GST control) in experiment [2]; 1.36 fold enrichment (6-mer frequency, TF over GST control) in experiment [3]; 1.25 fold enrichment (6-mer frequency, TF over GST control) in experiment [4]; 1.42 fold enrichment (6-mer frequency, TF over GST control) in [5]; 1.3 fold enrichment (6-mer frequency, TF over GST control) in [6]. Moreover, the binding signal in experiment [7] was 1.53 fold enrichment (6-mer frequency, TF over GST control); in experiment [8], 1.34 fold enrichment (6-mer frequency, TF over GST control); in experiment [9] it was 1.41 fold enrichment (6-mer frequency, TF over GST control); in [10], 1.34 fold enrichment (6-mer frequency, TF over GST control); in experiment [11] it was 1.53 fold enrichment (6-mer frequency, TF over GST control); in experiment [12], 1.35 fold enrichment (6-mer frequency, TF over GST control). Also, the binding signal in [13] is 1.31 fold enrichment (6-mer frequency, TF over GST control); in [14], 1.35 fold enrichment (6-mer frequency, TF over GST control); in experiment [15], 1.36 fold enrichment (6-mer frequency, TF over GST control); in experiment [16], 1.27 fold enrichment (6-mer frequency, TF over GST control); in [17], 1.15 fold enrichment (6-mer frequency, TF over GST control); in experiment [18] it was 1.49 fold enrichment (6-mer frequency, TF over GST control).
